# Measurements reported in PubChem BioAssay.
# System: Wnt5a (protein binding on small-molecule microarray)
# Assay: Wnt5a binders on small-molecule microarray, primary screen, biophysical, 635/667 nm fluorescence (AID 1142);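 note: fluorescence read at 667 nm with signal to noise per printed feature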
# Details: 635 nm fluorescence, higher = more signal
row,SMILES,composite z-score
1,CC(C)C(=C=CC[C@@H](O)c1ccc(OCCO)cc1)CCO,0.224
2,CC#CCO[Si](C#CCCCCCC)(C(C)C)C(C)C,-1.15
3,CN(C)CCCC[C@@H]1NC(=O)[C@H]2C[C@@H](C(=O)NCc3ccc(F)cc3)[C@@H](c3ccc(O)cc3)N2C1=O,0.727
4,CC(C)N1CC=CC23O[C@@H]4C=CCCOC(=O)C4[C@H]2C(=O)N(CCCCCO)[C@@H]3C1=O (stereo not given in full),-0.135
5,COCCOC(=O)N1C(=O)[C@@]2(c3ccccc31)[C@H](C(=O)N1CCCCCCC1)[C@H]1C(=O)O[C@H](c3ccccc3)[C@H](c3ccccc3)N1[C@@H]2c1ccc(O)cc1,1.21
6,C#CCN([C@H](/C=C/C1CC1)[C@@H](O)Cc1ccccc1)[C@@H](Cc1ccccc1)C(=O)OC,-0.48
7,COC(=O)[C@@]1(Cc2ccc(F)cc2)[C@H]2c3cc(C(=O)N(C)C)n(CCn4cc([N+](=O)[O-])nc4C)c3C[C@H]2CN1C(=O)c1ccccc1,0.453
8,CCOC(=O)C[C@H]1[C@H](OC(=O)Cc2ccc3c(c2)OCO3)[C@@H](NC(=O)c2ccccc2)c2cc(OCCCO)ccc2N1C(=O)Cc1ccc(OC)cc1,-0.0328
9,C[N+](C)(C)CCCC[C@@H]1NC(=O)[C@H]2C[C@@H](C(=O)NCCCCCNC(=O)CS)[C@@H](c3ccc(O)cc3)N2C1=O,0.084
10,CN1C(=O)[C@]2(CCS(=O)(=O)c3ccccc3)N=C(c3ccc(OCCCO)cc3)O[C@@H]2c2ccccc21,0.088
11,O=C1O[C@@H](c2ccccc2)[C@@H](c2ccccc2)N2[C@@H](c3ccc(OCCO)cc3)[C@]3(C(=O)Nc4ccc(C#CCCO)cc43)[C@@H](C(=O)Nc3nc4ccccc4s3)[C@H]12,0.482
12,COCCn1c(C(=O)N2CCCC2)cc2c1C[C@H]1CN(C(=O)c3ccccc3)[C@@](Cc3ccccc3)(C(=O)OC)[C@@H]21,0.576
13,CC(C)(C)N1CC=CC23O[C@@H]4/C=C\CCCOC(=O)C4[C@H]2C(=O)N(CCCCCCO)[C@@H]3C1=O (stereo not given in full),-0.731
14,CCCC[C@@H](O)C1=C(COC)Cn2c(=O)n(-c3ccccc3)c(=O)n2[C@H]1CO,-0.296
15,COC(=O)[C@@H]1N=C(c2ccc(OCCCO)cc2)O[C@@H]1c1ccccc1CN=[N+]=[N-],-0.257
16,CN1C=C(C(=O)OCCS(C)(=O)=O)C(C(=O)OCCS(C)(=O)=O)=CC(CCCO)=CC1c1ccc(CN2CCCC2)cc1 (stereo not given),0.531
17,COCCOC(=O)N1C(=O)[C@@]2(c3ccccc31)[C@H](C(N)=O)[C@H]1C(=O)O[C@H](c3ccccc3)[C@H](c3ccccc3)N1[C@@H]2c1ccc(OCCO)cc1,0.62
18,CC(C)CNC(=O)[C@@H]1c2ccccc2C(=O)N(C(C)C)[C@H]1c1ccc(CO)cc1,0.0274

row,SMILES,composite z-score
1,CC(C)c1ccc(NN2C(C(O)C(C)C)C=CC3C(=O)N(c4ccccc4)C(=O)C32)cc1 (stereo not given),0.705
2,COCCOC(=O)N1C(=O)[C@@]2(c3cc(C#CCC(C(=O)OC)C(=O)OC)ccc31)[C@H](C(=O)N1CCCCCCC1)[C@H]1C(=O)O[C@H](c3ccccc3)[C@H](c3ccccc3)N1[C@@H]2c1ccccc1OCCO,1.21
3,O=C(NCCO)C1=C[C@H](Oc2ccccc2I)[C@@H](O)[C@H](NCc2ccc(F)cc2)C1,0.273
4,COC(=O)Cn1c(C(=O)N(C)C)cc2c1C[C@H]1CN(C(=O)c3ccccc3)[C@@](Cc3ccc(OC)cc3)(C(=O)OC)[C@@H]21,1.09
5,[N-]=[N+]=NCc1ccccc1C[C@]1(C(=O)NCc2ccccc2)N=C(c2ccc(OCCCO)cc2)O[C@H]1c1ccccc1CN=[N+]=[N-],0.477
6,CC(=O)NCCCC[C@@H]1NC(=O)[C@H]2C[C@@H](C(=O)NCCCCCC[N+](C)(C)C)[C@@H](c3ccc(O)cc3)N2C1=O,-0.127
7,[N-]=[N+]=NCc1ccccc1C[C@]1(C(=O)N2CCCCC2)N=C(c2ccc(OCCCO)cc2)O[C@H]1c1ccccc1,0.601
8,COc1ccc(CCNC(=O)[C@@]2(Sc3ccc(C)cc3)CC(=O)N(C(C)C)[C@@H]2c2ccc(CO)cc2)cc1,-1.02
9,COC(=O)C(CC#Cc1ccc2c(c1)[C@]1(C(=O)N2)[C@H](c2ccc(O)cc2)N2[C@H](c3ccccc3)[C@H](c3ccccc3)OC(=O)[C@H]2[C@@H]1C(=O)N1CCc2cc(OC)c(OC)cc2C1)C(=O)OC,0.294
10,COc1ccccc1CN1C(=O)c2ccccc2[C@](Cc2ccccc2I)(C(=O)NCCCN(C)C)[C@@H]1c1ccc(CO)cc1,0.168
11,CN1C(=O)C2C(C1=O)C1C=C(c3ccc(CO)cc3)C2C(c2cccs2)N1C (stereo not given),-0.192
12,NCCCC[C@@H]1NC(=O)[C@H]2C[C@@H](C(=O)NCc3ccc(F)cc3)[C@@H](c3cccc(OCCO)c3)N2C1=O,0.334
13,CC(C)(C)OC(=O)CC[C@]1(C(=O)N2CCOCC2)N=C(c2ccc(OCCCO)cc2)O[C@H]1c1ccccc1CN=[N+]=[N-],1.07
14,CC(C)[C@@H](C(=O)O)n1cc(-c2ccccc2)nn1,0.0953
15,NCCCC[C@@H]1NC(=O)[C@H]2C[C@@H](C(=O)NCc3ccc(F)cc3)[C@@H](c3ccc(O)cc3)N2C1=O,-0.0979
16,O=C1OCCC=C[C@H]2OC34C=CCN(c5ccc(Cl)cc5)C(=O)[C@H]3N(CCO)C(=O)[C@@H]4C12 (stereo not given in full),-0.524
17,O=C1O[C@@H](c2ccccc2)[C@@H](c2ccccc2)N2[C@@H](c3ccc(O)cc3)[C@]3(C(=O)Nc4ccc(C#CC5=CCCCC5)cc43)[C@@H](C(=O)N3CCCCCCC3)[C@H]12,0.0888
